# Data from PubChem BioAssay.
# Records with an inconclusive call do not appear. Calls of active or inactive are those of the source.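 The calls were made as follows, unless noted: active = normalized viability below 100% at a tested concentration; inactive = the rest.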
# Assays:
# [1] = stimulators of nuclear beta-catenin in C2C12, primary screen, imaging, WNT3A-conditioned medium, mouse C2C12, NPC library (AID 1117326; in the data active = nuclear beta-catenin stimulation mostly above about 4.2%, no sharp cut-off; inactive = mostly below about 10%); conditions: stronger effect = higher value
# [2] = stimulators of insulin release from INS-1E, primary screen, cell-based, 5 mM glucose, NPC library (AID 1117329;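 active = compound raises insulin release from rat beta cells at 5 mM glucose, no numeric limit stated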); conditions: rat INS-1E insulin secretion, at 10 µM, stronger effect = higher value
# [3] = growth inhibition of GSK3B-pretreated HCT116 cells – cell-based, CellTiter-Glo, 0.2 to 20 µM (AID 1117336;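 active = compounds lowering colon cancer cell viability after pretreatment blocking the GSK3B kinase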); conditions: HCT116 viability after GSK3B inhibitor, at 20 µM, stronger effect = higher value
# [4] = inhibition of endothelial tube formation, primary screen, imaging, VEGF stimulated, CD31 staining, tube area, NPC library (AID 1117340;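 active = compound that reduces growth-factor-driven endothelial tube area in a mixed cell culture, no cutoff stated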); conditions: VEGF-stimulated ADSC/ECFC co-culture, at 10 µM, stronger effect = higher value
# [5] = glucagon-like peptide 1 release enhancers, primary assay, NCI-H716 cell line, NPC library (AID 1117341;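 active = compound raises GLP1 secretion from the human gut endocrine cells, with no numeric limit stated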); conditions: NCI-H716 cells, at 10 µM, stronger effect = higher value
# [6] = HCT116 colon cancer cell growth inhibition, primary screen, CellTiter-Glo luminescence, NPC library (AID 1117342;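 active = compounds that lower survival of HCT116 colon cancer cells in the luminescence readout, no numeric limit stated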); conditions: at 20 µM (top of the series)
# [7] = CellTiter-Glo luminescent readout of SW480 viability loss, NPC library primary (AID 1117343;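 active = compounds that lower viability of the colon cancer cells in the luminescence readout, with no numeric limit stated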); conditions: CellTiter-Glo luminescence; at 20 µM (top of the series) unless noted
# [8] = decreased DLD-1 cellular survival, CellTiter-Glo luminescent readout, NPC compound collection, primary HTS (AID 1117346;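 active = compounds that lower survival of DLD-1 colon cancer cells in the luminescence readout, no cutoff given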); conditions: DLD-1 viability, CellTiter-Glo luminescence; at 20 µM (top of the series)
# [9] = biological target: NAD(+) hydrolase SARM1 (Homo sapiens) (UniProt Q6SZW1); test: SARM1 TIR NADase inhibitors, cell lysate, NAD-Glo luminescence (AID 1508614;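 active = compound whose remaining NAD level is above about 45 nM, limit read from the data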;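 also: higher remaining NAD means stronger inhibition of SARM1 NADase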); conditions: SAM-TIR HEK293T lysate NADase, at 1 µM, stronger effect = higher value
# NAD(+) hydrolase SARM1 (Homo sapiens), sequence (Q6SZW1 whole entry, looked up): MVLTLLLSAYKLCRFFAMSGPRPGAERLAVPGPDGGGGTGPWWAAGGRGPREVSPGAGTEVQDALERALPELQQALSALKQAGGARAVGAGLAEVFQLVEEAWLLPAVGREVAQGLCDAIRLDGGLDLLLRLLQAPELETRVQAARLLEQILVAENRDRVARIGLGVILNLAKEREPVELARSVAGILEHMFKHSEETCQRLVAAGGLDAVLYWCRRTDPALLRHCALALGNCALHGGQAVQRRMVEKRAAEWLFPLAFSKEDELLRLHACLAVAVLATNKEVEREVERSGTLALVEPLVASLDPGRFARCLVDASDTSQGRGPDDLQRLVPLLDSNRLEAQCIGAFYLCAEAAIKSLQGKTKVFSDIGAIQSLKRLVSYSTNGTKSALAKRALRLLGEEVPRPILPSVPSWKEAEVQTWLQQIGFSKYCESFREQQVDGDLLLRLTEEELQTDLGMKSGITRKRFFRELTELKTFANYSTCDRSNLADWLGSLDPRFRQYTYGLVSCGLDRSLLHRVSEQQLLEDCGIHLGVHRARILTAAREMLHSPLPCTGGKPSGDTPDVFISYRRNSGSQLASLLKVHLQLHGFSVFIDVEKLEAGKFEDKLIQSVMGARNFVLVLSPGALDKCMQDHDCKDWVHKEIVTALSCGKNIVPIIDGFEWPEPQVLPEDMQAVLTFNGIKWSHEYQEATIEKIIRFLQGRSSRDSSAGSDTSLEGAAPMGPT
# [10] = survival rescue of mitochondrial mutant cells in low glucose, primary screen, MELAS cybrids, Rieske KO mouse fibroblasts, CellTiter-Glo (AID 1508586;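 active = mean z-score across replicates of 1.96 or higher in either the MELAS or the Rieske mutant cell line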;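 also: z relative to plate mean and SD of compound and empty wells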)
# [11] = modifiers of HSF1 nuclear foci, imaging, Selleck Cancer Library (AID 1347162; in the data active = plate-normalised HSF1 focus index below about 0.46); conditions: human cells, at 10 µM; SSMD: measured here: HSF1 foci SSMD mean; cell count: measured here: cell number; plate-normalised HSF1 focus index: stronger effect = lower value
# [12] = ovarian cancer cell viability with rucaparib, profiling panel, oncology-focused library, rucaparib conditional (AID 1508598); conditions: patient-derived ovarian cancer cells, CellTiter-Glo viability, 144 h, stronger effect = lower value
# [13] = biological target: ATP-dependent translocase ABCB1 (Homo sapiens) (UniProt P08183); test: MDR1 (ABCB1) efflux transporter inhibition, cell-based (AID 377; in the data active = fluorescence slope change above about 50%); conditions: MDR1-expressing cells, fluorescent substrate accumulation slope; stronger effect = higher value; concentration not given here
# ATP-dependent translocase ABCB1 (Homo sapiens), sequence (P08183 whole entry, looked up): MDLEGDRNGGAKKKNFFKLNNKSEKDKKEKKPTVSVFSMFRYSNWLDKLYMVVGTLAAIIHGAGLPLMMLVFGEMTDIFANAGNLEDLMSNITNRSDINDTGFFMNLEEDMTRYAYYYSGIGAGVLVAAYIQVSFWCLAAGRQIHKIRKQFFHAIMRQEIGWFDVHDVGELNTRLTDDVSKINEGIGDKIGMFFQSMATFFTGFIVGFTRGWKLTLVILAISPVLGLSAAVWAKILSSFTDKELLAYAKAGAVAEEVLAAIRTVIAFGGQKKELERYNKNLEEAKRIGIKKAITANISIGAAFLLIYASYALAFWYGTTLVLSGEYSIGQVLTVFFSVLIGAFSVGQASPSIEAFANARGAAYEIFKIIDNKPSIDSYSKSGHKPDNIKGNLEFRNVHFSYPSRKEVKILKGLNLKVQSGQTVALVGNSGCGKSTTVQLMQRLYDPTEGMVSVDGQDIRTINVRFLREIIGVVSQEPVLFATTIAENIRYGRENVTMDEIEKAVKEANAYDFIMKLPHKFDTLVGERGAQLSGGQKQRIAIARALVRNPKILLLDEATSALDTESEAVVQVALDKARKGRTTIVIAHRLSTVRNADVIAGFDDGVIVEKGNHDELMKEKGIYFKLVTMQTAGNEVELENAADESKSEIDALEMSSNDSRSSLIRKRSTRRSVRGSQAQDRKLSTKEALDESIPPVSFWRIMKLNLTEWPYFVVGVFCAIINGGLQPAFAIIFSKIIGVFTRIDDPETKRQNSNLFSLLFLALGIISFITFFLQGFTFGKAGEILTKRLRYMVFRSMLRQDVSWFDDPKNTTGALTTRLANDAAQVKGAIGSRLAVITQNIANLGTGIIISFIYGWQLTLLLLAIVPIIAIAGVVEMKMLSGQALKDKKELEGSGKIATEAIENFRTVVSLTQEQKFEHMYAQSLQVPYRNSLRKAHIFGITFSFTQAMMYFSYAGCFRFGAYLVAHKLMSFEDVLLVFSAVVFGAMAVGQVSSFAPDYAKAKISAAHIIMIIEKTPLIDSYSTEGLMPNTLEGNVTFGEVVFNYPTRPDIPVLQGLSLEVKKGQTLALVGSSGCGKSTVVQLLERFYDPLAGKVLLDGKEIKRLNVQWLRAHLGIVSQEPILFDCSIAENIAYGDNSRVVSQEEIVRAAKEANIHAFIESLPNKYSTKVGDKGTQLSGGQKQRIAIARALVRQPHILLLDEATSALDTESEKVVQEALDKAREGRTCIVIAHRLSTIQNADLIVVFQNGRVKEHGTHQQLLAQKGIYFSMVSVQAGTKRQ
# [14] = MELAS cybrid survival, CellTiter-Glo 48 h, stronger effect = higher value
# [15] = Rieske KO mouse fibroblast survival, CellTiter-Glo 72 h
compound,measurement,setting,value
CCNC(=O)/C=C/c1cccc(Br)c1,nuclear beta-catenin stimulation,[1]; at 10 µM,0.9% (inactive)
same,nuclear beta-catenin stimulation,"[1]; stimulation, at 2 µM",0.6%
same,insulin secretion stimulation,[2],-2.3% (inactive)
same,viability decrease,[3],-9.75% (inactive)
same,tube area decrease,[4],-15.1% (inactive)
same,GLP1 secretion stimulation,[5],-0.7% (inactive)
same,inhibition of viability,[6],-8.7% (inactive)
same,viability decrease (inhibition),[7],38% (inactive)
same,viability decrease (inhibition),[8],15.1% (inactive)
same,remaining NAD,[9],10 nM (inactive)
N[C@@H](Cc1ccc(O)cc1)C(=O)O,nuclear beta-catenin stimulation,[1]; at 10 µM,-2% (inactive)
same,nuclear beta-catenin stimulation,"[1]; stimulation, at 2 µM",-0.2%
same,insulin secretion stimulation,[2],3.9% (inactive)
same,viability decrease,[3],-7.6% (inactive)
same,tube area decrease,[4],1% (inactive)
same,GLP1 secretion stimulation,[5],3% (inactive)
same,inhibition of viability,[6],3.9% (inactive)
same,viability decrease (inhibition),[7],-0.8% (inactive)
same,viability decrease (inhibition),[8],-0.1% (inactive)
same,remaining NAD,[9],10 nM (inactive)
O=C1NCCN1CCN1CCC(c2cn(-c3ccc(F)cc3)c3ccc(Cl)cc23)CC1,nuclear beta-catenin stimulation,[1]; at 10 µM,5.7% (inactive)
same,nuclear beta-catenin stimulation,"[1]; stimulation, at 2 µM",0.1%
same,insulin secretion stimulation,[2],5.2% (inactive)
same,viability decrease,[3],99.9% (active)
same,tube area decrease,[4],100% (active)
same,GLP1 secretion stimulation,[5],-1.3% (inactive)
same,inhibition of viability,[6],100% (active)
same,viability decrease (inhibition),[7],103% (active)
same,viability decrease (inhibition),[8],102% (active)
same,z-score,[10]; [14],-0.903 (inactive)
same,z-score,[10]; [15],0.239
C[C@]1(Cn2ccnn2)[C@H](C(=O)O)N2C(=O)C[C@H]2S1(=O)=O,nuclear beta-catenin stimulation,[1]; at 10 µM,-1.1% (inactive)
same,nuclear beta-catenin stimulation,"[1]; stimulation, at 2 µM",0.1%
same,insulin secretion stimulation,[2],10.1% (inactive)
same,viability decrease,[3],-2.3% (inactive)
same,tube area decrease,[4],-6% (inactive)
same,GLP1 secretion stimulation,[5],1.9% (inactive)
same,inhibition of viability,[6],3.3% (inactive)
same,viability decrease (inhibition),[7],17.8% (inactive)
same,viability decrease (inhibition),[8],-1.5% (inactive)
same,z-score,[10]; [14],-0.126 (inactive)
same,z-score,[10]; [15],-0.0503
same,remaining NAD,[9],10 nM (inactive)
Cn1c(=O)c2c(ncn2CC(=O)O)n(C)c1=O,nuclear beta-catenin stimulation,[1]; at 10 µM,-0.1% (inactive)
same,nuclear beta-catenin stimulation,"[1]; stimulation, at 2 µM",-1%
same,insulin secretion stimulation,[2],0.95% (inactive)
same,viability decrease,[3],20.3% (inactive)
same,tube area decrease,[4],-15.7% (inactive)
same,GLP1 secretion stimulation,[5],-0.7% (inactive)
same,inhibition of viability,[6],12.3% (inactive)
same,viability decrease (inhibition),[7],0.4% (inactive)
same,viability decrease (inhibition),[8],-5.4% (inactive)
same,z-score,[10]; [14],0.592 (inactive)
same,z-score,[10]; [15],0.00475
CN1CC[C@H](c2c(O)cc(O)c3c(=O)cc(-c4ccccc4Cl)oc23)[C@H](O)C1,nuclear beta-catenin stimulation,[1]; at 10 µM,72.1% (active)
same,nuclear beta-catenin stimulation,"[1]; stimulation, at 2 µM",76.1%
same,insulin secretion stimulation,[2],2.75% (inactive)
same,viability decrease,[3],73.7% (active)
same,tube area decrease,[4],110% (active)
same,GLP1 secretion stimulation,[5],6.7% (inactive)
same,inhibition of viability,[6],54.4% (active)
same,viability decrease (inhibition),[7],62.3% (active)
same,viability decrease (inhibition),[8],78.5% (active)
same,SSMD,[11],1.33
same,cell count,[11],6730
same,plate-normalised HSF1 focus index,[11],1.07 (inactive)
same,viability,"[12]; at 0.000305 µM, OCI-C5x cells, with rucaparib 10 µM, 100% = cells with rucaparib alone",109% (inactive)
same,viability,"[12]; at 0.000305 µM, OCI-C5x cells, without rucaparib",112% (inactive)
same,viability,"[12]; at 0.000305 µM, OCI-P5x cells, with rucaparib 20 µM, 100% = cells with rucaparib alone",56.8% (active)
same,viability,"[12]; at 0.000305 µM, OCI-P5x cells, without rucaparib",15.2% (active)
same,viability,"[12]; at 0.00122 µM, OCI-C5x cells, with rucaparib 10 µM, 100% = cells with rucaparib alone",93.2% (active)
same,viability,"[12]; at 0.00122 µM, OCI-C5x cells, without rucaparib",107% (inactive)
same,viability,"[12]; at 0.00122 µM, OCI-P5x cells, with rucaparib 20 µM, 100% = cells with rucaparib alone",62% (active)
same,viability,"[12]; at 0.00122 µM, OCI-P5x cells, without rucaparib",15.8% (active)
same,viability,"[12]; at 0.00488 µM, OCI-C5x cells, with rucaparib 10 µM, 100% = cells with rucaparib alone",92.5% (active)
same,viability,"[12]; at 0.00488 µM, OCI-C5x cells, without rucaparib",109% (inactive)
same,viability,"[12]; at 0.00488 µM, OCI-P5x cells, with rucaparib 20 µM, 100% = cells with rucaparib alone",97.7% (active)
same,viability,"[12]; at 0.00488 µM, OCI-P5x cells, without rucaparib",103% (inactive)
same,viability,"[12]; at 0.0195 µM, OCI-C5x cells, with rucaparib 10 µM, 100% = cells with rucaparib alone",66% (active)
same,viability,"[12]; at 0.0195 µM, OCI-C5x cells, without rucaparib",80% (active)
same,viability,"[12]; at 0.0195 µM, OCI-P5x cells, with rucaparib 20 µM, 100% = cells with rucaparib alone",67.9% (active)
same,viability,"[12]; at 0.0195 µM, OCI-P5x cells, without rucaparib",70.9% (active)
same,viability,"[12]; at 0.0781 µM, OCI-C5x cells, with rucaparib 10 µM, 100% = cells with rucaparib alone",28.7% (active)
same,viability,"[12]; at 0.0781 µM, OCI-C5x cells, without rucaparib",22.9% (active)
same,viability,"[12]; at 0.0781 µM, OCI-P5x cells, with rucaparib 20 µM, 100% = cells with rucaparib alone",35.2% (active)
same,viability,"[12]; at 0.0781 µM, OCI-P5x cells, without rucaparib",23.5% (active)
same,viability,"[12]; at 0.313 µM, OCI-C5x cells, with rucaparib 10 µM, 100% = cells with rucaparib alone",12% (active)
same,viability,"[12]; at 0.313 µM, OCI-C5x cells, without rucaparib",10.8% (active)
same,viability,"[12]; at 0.313 µM, OCI-P5x cells, with rucaparib 20 µM, 100% = cells with rucaparib alone",21% (active)
same,viability,"[12]; at 0.313 µM, OCI-P5x cells, without rucaparib",12.5% (active)
same,viability,"[12]; at 1.25 µM, OCI-C5x cells, with rucaparib 10 µM, 100% = cells with rucaparib alone",10.1% (active)
same,viability,"[12]; at 1.25 µM, OCI-C5x cells, without rucaparib",10.5% (active)
same,viability,"[12]; at 1.25 µM, OCI-P5x cells, with rucaparib 20 µM, 100% = cells with rucaparib alone",16.2% (active)
same,viability,"[12]; at 1.25 µM, OCI-P5x cells, without rucaparib",13.2% (active)
same,viability,"[12]; at 5 µM, OCI-C5x cells, with rucaparib 10 µM, 100% = cells with rucaparib alone",13.5% (active)
same,viability,"[12]; at 5 µM, OCI-C5x cells, without rucaparib",11.4% (active)
same,viability,"[12]; at 5 µM, OCI-P5x cells, with rucaparib 20 µM, 100% = cells with rucaparib alone",14.2% (active)
same,viability,"[12]; at 5 µM, OCI-P5x cells, without rucaparib",10.5% (active)
CCOc1ccccc1OCC1CNCCO1 (stereo not given),fluorescence slope change,[13],51.5% (active)
same,nuclear beta-catenin stimulation,[1]; at 10 µM,0.4% (inactive)
same,nuclear beta-catenin stimulation,"[1]; stimulation, at 2 µM",-0.3%
same,insulin secretion stimulation,[2],1.75% (inactive)
same,viability decrease,[3],1.7% (inactive)
same,tube area decrease,[4],-7% (inactive)
same,GLP1 secretion stimulation,[5],-0.1% (inactive)
same,inhibition of viability,[6],32.4% (inactive)
same,viability decrease (inhibition),[7],-7.1% (inactive)
same,viability decrease (inhibition),[8],-5.4% (inactive)
same,z-score,[10]; [14],0.538 (inactive)
same,z-score,[10]; [15],-0.146
